G9a inh: qHTS Assay for Inhibitors of Histone Lysine Methyltransferase G9a | Potency, µM (highest dose often 102 µM), inactives show at the highest dose activity, negative = inhibition, most hits filed as inhibitors | 350,000 tested, 8.8% active | AID 504332, 2011 | Histone-lysine N-methyltransferase EHMT2 (Homo sapiens), Q96KQ7 | G9a H3K9 monomethylation, AlphaScreen, 2 h; note: % is set by controls: 0 for no effect and ±100 for the full control effect; nearly all actives have a fitted effect of over 75% in size
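AlphaScreen read-out: biotin-H3K9 peptide (500 nM) methylation by 20 nM enzyme with 20 uM SAM, 2 h at room temperature after 15 min compound preincubation; anti-monomethyl H3K9 antibody plus donor/acceptor beads, 10 min dark.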
JMJD2A Tudor inh: qHTS Assay for Inhibitors of JMJD2A-Tudor Domain; Lysine-specific demethylase 4A (Homo sapiens), O75164; AlphaScreen JMJD2A-Tudor / H3K4me3 peptide binding; Potency, µM (series often up to 114 µM), without a hit: top-dose activity change, negative = inhibition, hits mostly inhibitors; 390,000 tested, 4.4% active; AID 504339, 2011; note: % is set by controls: 0 for no effect and ±100 for the full control effect; nearly all actives have a fitted effect of over 50% in size
HP1b binding inh: HTS for Inhibitors of HP1-beta Chromodomain Interactions with Methylated Histone Tails; AlphaScreen HP1-beta / biotin-H3K9me3 peptide binding; AID 540317, 2011; 390,000 tested, 0.56% active; Potency, µM (top dose mostly 114 µM), for inactives: at the top dose activity change, negative = inhibition, usual class: inhibitors; note: nearly all actives have a fitted effect of over 70% in size
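AlphaScreen: HP1-beta (50 nM) preformed 30 min with biotin-H3(1-18)K9me3 peptide (50 nM) in PBS pH 7.4, 0.01% Tween-20. Compound added for 30 min at RT, then streptavidin donor/nickel chelate acceptor beads (10 ug/mL) for 30 min.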
Sfp PPTase inh: qHTS Assay for Inhibitors of Bacillus subtilis Sfp phosphopantetheinyl transferase (PPTase) | 4'-phosphopantetheinyl transferase ffp (Bacillus subtilis), Q9F4F7 | Potency, µM, without a hit: largest response in the series, negative = inhibition, most hits filed as inhibitors | AID 1490, 2009 | Biochemical Sfp PPTase activity, qHTS | 310,000 tested, 3.5% active;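 note: the enzyme is Sfp with the accession as filed and its product quenches rhodamine fluorescence; 0% = enzyme reaction without inhibitor and -100% = no enzyme wells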
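With Hepes-Na pH 7.6 buffer containing 10 mM MgCl2, Sfp (15 nM) modified BHQ-2-YbbR (12.5 uM) using rhodamine-CoA (5 uM). Two reads 30 minutes apart at 525/598 nm yielded each well's rate.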
BAZ2B block: qHTS Assay for Inhibitors of BAZ2B | AlphaScreen BAZ2B-H3K14Ac peptide displacement | Potency, µM (doses to about 114 µM), for inactives: at the top dose activity change, negative = inhibition, actives largely listed as inhibitors | 360,000 tested, 4.4% active | AID 504333, 2011; note: % is set by controls: 0 for no effect and ±100 for the full control effect; nearly all actives have a fitted effect of over 60% in size
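BAZ2B 50 nM plus b-H3(5-23)K14Ac 50 nM, PBS pH 7.4/0.01% Tween-20, 30 min RT; compound added (max 110 uM), 30 min RT; streptavidin donor/Ni-chelate acceptor beads 10 ug/mL final, 20 min dark; AlphaScreen read.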
L3MBTL1 inh: qHTS Assay for the Inhibitors of L3MBTL1. AlphaScreen L3MBTL1–H3K9me1 peptide binding. AID 485360, 2010. Potency, µM (series often up to 57.1 µM), without a hit: at the highest dose activity, negative = inhibition, usual class: inhibitors. Lethal(3)malignant brain tumor-like protein 1 (Homo sapiens), Q9Y468. 230,000 tested, 0.66% active; note: % is set by controls: 0 for no effect and ±100 for the full control effect; nearly all actives have a fitted effect of over 60% in size
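AlphaScreen assay: L3MBTL1 (50 nM final) was preincubated 30 min at room temperature with biotinylated H3(1-15)K9me1 peptide (75 nM final), then 30 min with library compounds; streptavidin donor and nickel chelate acceptor beads (10 ug/mL final) added, 30 min dark.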
Starred values were filed as active, the others as inactive; u = inconclusive; x = no result given; [ ] = remark or other dose. Only some compounds are listed: those with a hit (about 12% of all), similar ones and a draw of the others. Calls come from the whole dose curve; as a rule, active = well fitted curve in the direction sought with a large enough effect; inconclusive = small, poorly fitted or top-dose-only effect, or another doubt; inactive = no such curve, though single readings can be large; an effect the other way counts as inactive or inconclusive. Potency is the fitted concentration of half-maximal effect.

SMILES | G9a inh | JMJD2A Tudor inh | HP1b binding inh | Sfp PPTase inh | BAZ2B block | L3MBTL1 inh
CCc1ccc(CNC(=O)C2CCN(c3nc4ccccc4nc3C(F)(F)F)CC2)cc1 | 1%[59 µM] | -7% | 10% | x | 0% | x
N[C@@H](CCCCNC(=O)CCCC[C@@H]1SC[C@H]2NC(=O)N[C@H]12)C(=O)O | x | x | x | -17% | x | x
O=C(Nc1ccccn1)c1ccc2c(c1)OCO2 | 50µM* | -5% | 43% | 12% | -16% | 7%
CCN(C(=O)COC(=O)Cc1coc2cc(C)ccc12)c1c(N)n(Cc2ccccc2)c(=O)[nH]c1=O | -17%[59 µM] | -8% | 28% | x | -4% | -3%
Fc1ccc(NCc2cccn2-c2nnc(N3CCOCC3)s2)cc1 | -28%[59 µM] | -23% | 20% | x | 1%[57.1 µM] | x
CCc1noc(C)c1C(=O)N1CCN(S(=O)(=O)c2ccc(C(C)=O)cc2)CC1 | 40µM* | -10% | 12% | x | 11% | 2%
COc1ccc(C2NC(=S)N(c3ccccc3)C(C)=C2C(=O)Nc2ccccc2)cc1 (stereo not drawn) | u | -25% | -6% | 89µM* | 1% | x
COc1cc(NC(=S)N2CCN(C(=O)c3ccco3)CC2)c(OC)cc1Cl | u | u | -29% | 56µM* | -1% | -9%
C/C(CCN1CCc2nc(-c3ccccc3)c(-c3ccccc3)cc2C1)=N\O[C@@H](C)c1cc(-c2c(C)cc(C)cc2C)no1 | u | -22% | 27% | 0% | -26% | 0%
Cc1ccc(S(=O)(=O)C(CNC(=O)C(=O)NCCc2ccc(Cl)cc2)c2cccs2)cc1 (stereo not drawn) | 0%[59 µM] | -19% | 10% | x | -2% | x
Cc1ccc(-c2n[nH]c3c2C(c2cccs2)N(c2ccc(Cl)cc2)C3=O)cc1 (stereo not drawn) | 9%[59 µM] | -13% | 50% | x | x | x
Cc1ccc(C(C)C)c(OCCSc2nc(-c3ccccc3F)nc3cc(=O)[nH]n23)c1 | -3%[59 µM] | u | 0% | x | u | x
Clc1cccc(-c2noc3ncnc(NC4CCCCC4)c23)c1 | 3%[59 µM] | -5% | 48% | x | -1% | x
C/C(=N\Nc1ccc(Cl)c(C(=O)O)c1)c1ccc(N2CCOCC2)cc1 | 40µM* | -28% | -13% | -3% | -11% | x
Cc1nc(SCc2ccccc2Cl)c(C#N)c(C)c1C | 50%[59 µM] | 69% | 104% | x | 1% | x
Cc1ccc(SCC(=O)N(C)C2CCS(=O)(=O)C2)cc1 (stereo not drawn) | 1% | 6% | 43% | 14% | -21% | -1%
CN(Cc1ccco1)c1ncnc2ccc(-c3ccccc3C(F)(F)F)cc12 | -27%[0.501 µM] | x | x | u | x | x
COC(=O)c1cc(OC)c(OC)cc1NC(=O)CN1C(=O)c2ccccc2C1=O | 2%[59 µM] | u | 27% | 16% | u | x
CCOc1ccccc1C(=O)Nc1nn[nH]n1 | 25µM* | 56µM* | u | 23% | 50µM* | 7%
C/C(CC(C)(C)c1ccccc1)=N\NS(=O)(=O)c1ccccc1 | 25µM* | -7% | 39% | 9% | -22% | -6%
Cc1nn(S(=O)(=O)c2ccc(C(C)C)cc2)c(C)c1S(=O)(=O)N1CCOCC1 | 35µM* | 79µM* | 41% | 20% | u | x
Cc1cc(C)cc(OCC(=O)OCC(=O)c2cc(C)n(C3CC3)c2C)c1 | x | -16% | 1% | -14% | -14% | x
CCOC(=O)CSc1nc(N)c(C(=O)Nc2ccc(N(C)C)cc2)s1 | 16µM* | 40µM* | u | -8% | 50µM* | -18%
Cc1cccc(NC(=S)NNC(=O)Cc2ccccc2)c1 | 16µM* | -5% | 12% | 21% | 1% | -15%
COc1ccc(CNC(=O)c2sc(=S)n(-c3ccccc3)c2N)cc1 | x | -22% | u | 25µM* | -11% | x
SMILES | G9a inh | JMJD2A Tudor inh | HP1b binding inh | Sfp PPTase inh | BAZ2B block | L3MBTL1 inh
COc1ccc(-c2nc3sc(CCNC(=O)c4cccc(C(F)(F)F)c4)c(C)n3n2)cc1 | -3%[59 µM] | -14% | 32% | x | -2% | x
CCc1nn(CC(=O)Nc2ccc(C)c(F)c2)c(=O)c2cc3cc(C)ccc3n12 | -2%[59 µM] | -12% | 15% | x | -4% | x
COc1ccc(/C=C2\SC(=NCc3ccccc3)N(Cc3ccccc3)C2=O)cc1OC | 17%[59 µM] | 2% | 48% | -7% | 9% | 4%
Fc1ccc(-c2ncc3ccccn23)cc1 | -21%[0.501 µM] | -12% | 30% | -21% | -13% | -20%
O=C(Nc1ccc(Cl)cc1C(=O)O)c1ccc2c(c1)C(=O)N(Cc1ccco1)C2=O | 11µM* | 56µM* | -9% | -23% | 50µM* | u
COc1ccc(N2CC(NC(=O)COc3ccccc3)CC2=O)cc1OC (stereo not drawn) | -2%[59 µM] | 8% | 33% | x | -2% | x
COc1cc(Cl)c(C)cc1Nc1c2c(nc3ccccc13)CCC2 | -30%[59 µM] | -27% | 13% | x | -17% | x
Nc1ccc2nc(SCC(=O)N3CCOCC3)sc2c1 | 0% | -8% | 31% | 9% | -1% | 5%
COC(=O)c1ccc(CSc2nc3ccncc3n2Cc2ccc(F)cc2)cc1 | -31%[59 µM] | 4% | 41% | x | -2% | x
O=C(/C=C/c1ccc([N+](=O)[O-])cc1)c1cccnc1 | u | u | 18% | 18µM* | 0% | 1%
CCn1c(N)c(C(=O)Nc2ccccc2C(=O)OC)sc1=S | u | -16%[11.4 µM] | u | 35µM* | u | -9%
c1coc(CNc2nc3nonc3nc2NCc2ccco2)c1 | u | -31%[57.1 µM] | -5% | 22µM* | -15% | x
Cc1cccc(OCc2nnc(SCCC(=O)O)n2-c2ccccc2)c1 | -47%[0.501 µM] | -5% | 40% | 50µM* | 79µM* | -1%[2.29 µM]
COc1ccc(NCc2cc(=O)[nH]c3ccccc23)cc1 | u | u | -13% | 2% | 79µM* | x
COc1ccc(CNC(=O)CSCc2cnn(-c3ccccc3)c2-n2cccc2)cc1 | 32µM* | -10% | 2% | -4% | -4% | x
O=C(O)c1ccc(N/N=C/c2cn(Cc3ccccc3F)c3ccccc23)cc1 | 2%[12.7 µM] | 56µM* | -16% | u | 40µM* | u
Cc1ccc(-c2csc3nc4c5ccccc5c(NCCCN(C)C)nn4c(=O)c23)cc1 | 35µM* | 5% | -20% | u | 13% | 40%
